Screening data (PubChem BioAssay)
SMN2 splice enh = SMN2 splice variant enhancement; HEK293 SMN2-luciferase splicing reporter, luminescence, 30-36 h; Potency, µM (doses to about 46.1 µM), inactives show at the highest dose activity change, positive = activation, usual class: activators; actives 2.8% (n = 210,000); AID 1458; further: % of control where 0% means no effect; nearly all actives have a fitted effect of over 55% in size
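HEK293 cells carry an SMN2 […]–luciferase reporter in which exon 7 inclusion puts luciferase in frame. Cells were plated 10-12 h before compound addition, then incubated 30-36 h at 37C. ONE-Glo luminescence was read; sodium butyrate at 4.5 mM final served as control.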
NPC1 prom act = NPC1 promoter activation; Huh7 NPC1 promoter luciferase reporter, 24 h; Potency, µM (titrated, usually from 9.22 µM), for the others: at the top dose activation, most hits filed as activators; actives 2.4% (n = 320,000); AID 485313; further: % of control where 0% means no effect; nearly all actives have a fitted effect of over 60% in size
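Luminescence read-out of NPC1 promoter-driven luciferase in stably transfected Huh7 cells; compounds delivered in DMSO and left 24 h at 37C, 5% CO2, qHTS titration format.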
Luc counter = Kinase-Glo luciferase inhibition (counter-screen) | Q27757 | Kinase-Glo luciferase, ATP luminescence, 8 min | Potency, µM (titrated, usually from 38.3 µM), for the others: top-dose activity change, negative = inhibition, usual class: inhibitors | actives 0.28% (n = 200,000) | AID 1379; further: on the % scale 0 is the no-effect control and ±100 the full control effect; nearly all actives have a fitted effect of over 60% in size
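Recombinant Kinase-Glo luciferase, 10 uM ATP (linear range), luciferin; imidazole pH 7.2 / KCl / MgCl2 / Tween / BSA buffer; 8 min RT; luminescence.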
FLuc modulator = counter-screen for miR-21 project: firefly luciferase inhibitors or activators. P08659. purified FLuc, Km substrates, luminescence inhibition. Potency, µM (titrated, usually from 57.5 µM), for the others: at the highest dose activity change, negative = inhibition, usual class: inhibitors. actives 6.9% (n = 360,000);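 further: plate controls were vehicle for no effect and reference inhibitor for full effect; nearly all actives have a fitted effect of over 55% in size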
Target sequence (P08659 whole entry, looked up): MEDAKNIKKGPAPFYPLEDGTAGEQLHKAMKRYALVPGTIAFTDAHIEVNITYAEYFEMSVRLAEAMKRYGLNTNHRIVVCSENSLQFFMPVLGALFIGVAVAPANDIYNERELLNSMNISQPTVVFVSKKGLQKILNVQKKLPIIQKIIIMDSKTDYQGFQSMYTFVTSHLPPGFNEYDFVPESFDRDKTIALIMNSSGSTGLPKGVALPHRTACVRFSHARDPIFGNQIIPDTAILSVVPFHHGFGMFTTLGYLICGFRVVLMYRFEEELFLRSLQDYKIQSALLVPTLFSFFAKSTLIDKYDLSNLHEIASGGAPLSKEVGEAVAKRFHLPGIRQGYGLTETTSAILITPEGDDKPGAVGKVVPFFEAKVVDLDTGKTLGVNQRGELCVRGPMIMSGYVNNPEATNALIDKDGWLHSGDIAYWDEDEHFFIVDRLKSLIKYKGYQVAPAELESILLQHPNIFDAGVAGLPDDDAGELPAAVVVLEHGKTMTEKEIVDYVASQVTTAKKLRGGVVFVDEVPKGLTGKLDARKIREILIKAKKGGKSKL
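Purified P. pyralis luciferase, 10 nM final, with Km-level 10 uM D-luciferin and 10 uM ATP in 50 mM Tris acetate pH 7.5, 10 mM Mg acetate, 0.01% Tween-20, 0.05% BSA; 6-point qHTS titration about 60 µM downward; luminescence read.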
ELG1 genotox = genotoxicity induction in ELG1-luciferase HEK293T cells. HEK293T ELG1-luciferase reporter, luminescence, 16 h. Potency, µM (top dose mostly 46 µM), inactives show at the highest dose activity change, positive = activation, usual class: activators. actives 1.3% (n = 330,000); further: % of control where 0% means no effect; nearly all actives have a fitted effect of over 60% in size
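HEK293T cells expressing luciferase-tagged ELG1 were treated with compound or DMSO for 16 hr at 37°C. Luciferase activity was then read after 30 min with ONE-Glo at room temperature; rising signal flags genetic stress.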
Rab9 prom act = Rab9 promoter activation; AID 485297; actives 2.8% (n = 320,000); Huh7 Rab9 promoter-luciferase reporter, luminescence, 24 h; Potency, µM (titrated, usually from 9.22 µM), for inactives: at the top dose activation, negative = inhibition, usual class: activators; further: % of control where 0% means no effect; nearly all actives have a fitted effect of over 60% in size
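Steps: seed 1500 Huh7 Rab9-luc cells per well, rest 2 h at 37 °C; add compound in DMSO; incubate 24 h; add luciferase reagent, 10 min ambient; read luminescence.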
* hit, by the source's call; ? = inconclusive; / = no result given; [ ] = another dose, or the depositor's remark. Rows were chosen to be rich in hits. Some 7.3% of all compounds tested hit in one or more screens of this group. The call rests on the fitted dose curve; in most records, active means well fitted curve in the direction sought with a large enough effect; inconclusive means small, poorly fitted or top-dose-only effect, or another doubt; inactive means no such curve, though single readings can be large; an effect the other way counts as inactive or inconclusive. Potency means the concentration at half of the fitted maximal effect.

SMILES	SMN2 splice enh	NPC1 prom act	Luc counter	FLuc modulator	ELG1 genotox	Rab9 prom act
Cc1nn2c(NCc3ccccn3)cc(C(C)C)nc2c1-c1ccccc1	/	-4.3%	/	-1.1%	-10.6%	-26.9%
Fc1cccc(C2NN=C(c3ccccc3)S2)c1 (stereo not drawn)	11.2µM*	2.24µM*	-26.2%	1.07µM*	2.31µM*	2.82µM*
Nc1cccc(-c2nc3ccc(N)cc3s2)c1	12.6µM*	?	12.6µM*	0.269µM*	?	?
COc1ccc(NC(=O)c2cccc(OS(=O)(=O)N(C)C)c2)cc1	11.2µM*	1.58µM*	-2.7%	6.01µM*	8.5%	2µM*
COc1ccc(-c2csc(NC(=O)Cc3ccccc3F)n2)cc1OC	/	-12.7%	/	?	-24.4%	-7.3%
Nc1ccc(-c2nc3ncccc3o2)c(O)c1	/	2.82µM*	/	12µM*	?	3.98µM*
CNC(=S)Nc1cccc(C(=O)O)c1	8.9%	0.0%	-0.3%	-5.7%	-1.8%	-2.0%
Nc1ncnc(Nc2ccc(F)cc2)n1	19.1%	-5.4%	0.1%	-5.8%	-0.7%	0.9%
COC(=O)/C=C1\S/C(=N/N=C/c2ccc(Cl)cc2)NC1=O	/	-3.4%	/	10.7µM*	-0.7%	-1.9%
NS(=O)(=O)C#Cc1ccccc1	/	-37.1%[46.1 µM]	/	/	/	-41.1%[46.1 µM]
Nc1ccc(Cl)c(-c2nc3ncccc3o2)c1	?	20.5%	-0.4%	?	6.5%	16.3%
C=C(C(C)=O)C(O)c1cccc(OC)c1 (stereo not drawn)	5.3%	/	0.5%	/	/	/
Cc1cc(NCc2ccccn2)ccc1Br	2.4%	?	-5.7%	15.1µM*	13.0%	?
COc1cccc2cc(CC(=O)c3ccc(C)c(C)c3)c(=O)oc12	/	5.7%	/	16.9µM*	9.3%	24.3%
CC(=O)c1sc(NC(=O)c2cccs2)nc1C	/	28.5%	/	9.53µM*	13.9%	?
CCc1ccc(-c2cc3c(N4CCN(c5ccccc5)CC4)nccn3n2)cc1	14.1µM*	/	/	19µM*	/	/
O=C(O)c1cc(-c2ccc3cc4c(cc3c2)OCO4)nc2ccccc12	3.55µM*	/	-3.2%[7.66 µM]	/	/	/
CCc1ccc(NC(=O)C(=O)c2cn(CC(=O)N3CCCCC3)c3ccccc23)cc1	3.0%	0.2%	0.9%	9.53µM*	-1.8%	-2.4%
CNc1nc(-c2ccc3c(c2)CCN3C(=O)c2ccc(F)cc2)cs1	1.5%	25.3%	-3.9%	12µM*	3.4%	?
Cc1cc(NCc2ccccn2)n2ncc(-c3ccc(Cl)cc3)c2n1	/	?	/	10.7µM*	6.3%	?
CCC(=O)Nc1ccccc1C(=O)C(=O)Nc1ccccc1	?	?	-0.4%	2.4%	7.7%	2.51µM*
Cc1cc(C)cc(NC(=O)Nc2cccnc2)c1	/	2.5%	/	?	3.1%	2.5%
O=C(O)CCCN1C(=O)c2cccc3cccc(c23)C1=O	/	-2.7%	/	-0.6%	-0.2%	2.6%
Cc1ccc2nc(NC(=O)C3CCCN(S(=O)(=O)c4cccnc4)C3)sc2c1 (stereo not drawn)	-26.9%	-1.4%	0.8%	-9.2%	-0.8%	0.4%
Cc1ccc(NC(=O)Cc2ccsc2)cc1Cl	/	-1.1%	/	?	8.1%	12.2%
SMILES	SMN2 splice enh	NPC1 prom act	Luc counter	FLuc modulator	ELG1 genotox	Rab9 prom act
O=[N+]([O-])c1ccc2[nH]nc(-c3ccccc3)c2c1	-6.4%	-1.8%	0.0%	-1.5%	-2.1%	1.1%
CC(=O)c1cccc(NC(=O)c2ccc3ccccc3c2)c1	/	3.16µM*	/	1.9µM*	?	2.82µM*
O=C(c1ccco1)N1CCN(c2ncnc3c(-c4ccccc4)nsc23)CC1	10.7%	3.16µM*	-1.0%	10.7µM*	-2.4%	2.82µM*
O=C(O)C1C(C(=O)O)C(C(=O)O)C1C(=O)O (stereo not drawn)	-12.7%[9.22 µM]	/	-2.3%[7.66 µM]	/	/	/
CCC(=O)Nc1nnc(-c2cccs2)s1	21.5%	16.9%	-0.3%	-15.1%	?	?
COCCCN1C(=O)c2ccccc2CC1(C)C(=O)NC1CCCCC1 (stereo not drawn)	15.4%	/	/	-0.7%	/	/
CCOc1ncccc1C(=O)OCC(=O)c1ccc(C)c(C)c1	?	?	-1.7%	10.7µM*	8.7%	?
COCCCn1c(SCC(=O)Nc2ccc(OC)cc2)nc2c(sc3ccccc32)c1=O	/	/	/	2.0%	/	/
COc1cccc(/C=C/C(=O)Nc2ccc3nc4n(c(=O)c3c2)CCCC4)c1OC	/	4.6%	/	12µM*	-11.5%	9.0%
COc1ccc(-c2nc3ccccc3n3c(-c4ccccc4)c4c(=O)n(C)c(=O)n(C)c4c23)cc1OC	0.6%	/	/	-4.7%	/	/
Cc1ccc2nc(Nc3nc(-c4ccccc4)cc(=O)[nH]3)nc(C)c2c1	-21.0%	-2.4%	0.5%	-11.0%	?	-4.4%
CNc1nnc(-c2cc3cc(Cl)ccc3oc2=O)s1	?	?	-2.1%	?	18.4µM*	?
Cc1noc(C)c1C(=O)N1CCC2(CCCN(c3ncccn3)C2)CC1	-9.7%	/	0.5%	/	/	/
O=C(Cc1ccc2c(c1)OCCO2)c1c(O)cc(O)cc1O	10.7%	26.6%	-2.5%	26.9µM*	17.3%	?
O=C(Nc1ccc2c(c1)CCC2)c1cc(S(=O)(=O)Nc2ccc(F)cc2)c(Cl)cc1Cl	-91.6%	-4.3%	-1.5%	?	-6.2%	-7.5%
COc1cccc(C=Nc2ccccc2C#N)c1O	?	-2.5%	?	2.69µM*	0.0%	-2.2%
C=C(C)CSc1nc(N)c(C#N)c(-c2ccc(C)cc2)c1C#N	1.8%	/	-4.0%	15.1µM*	/	/
COc1cc(NC(=O)NC2Cc3ccccc3C2)cc(OC)c1	/	5.2%	/	16.9µM*	7.5%	14.7%
O=C(NNC(=O)c1cccc(C(F)(F)F)c1)c1ccncc1	/	0.6%	/	-10.8%	2.1%	-3.8%
COC(=O)C1CCN(C(=O)/C=C/c2ccccc2)CC1	14.1µM*	1.41µM*	-1.5%	?	13.5%	1µM*
O=C(Nc1ccc2c(c1)CCC2)Nc1ccccc1F	/	0.447µM*	/	0.675µM*	0.411µM*	0.631µM*
CC(C)(C)C(=O)COC(=O)c1cc(-c2ccncc2)nc2ccccc12	0.8%	-3.7%	0.4%	?	-7.1%	14.1%
O=C1C(c2cccc(Br)c2)N(CCc2ccccc2)C(=O)CN1C1CCCCC1 (stereo not drawn)	/	/	/	-7.3%	/	/
CCC(=O)c1ccc(N2CCC(C)CC2)c(F)c1	/	7.9%	-1.3%	21.3µM*	13.1%	29.4%
COc1ccc(-c2csc(N3C(=O)C4C5c6ccccc6C(c6ccccc65)C4C3=O)n2)cc1 (stereo not drawn)	2.2%	-2.7%	4.8%	5.6%	-0.6%	-4.2%
Cc1oc(-c2ccc3c(c2)OCCO3)cc1C(=O)O	-35.9%	-34.0%	12.6µM*	2.39µM*	-12.0%	-38.9%
Cc1cc(=O)oc2cc(NC(=O)c3cc(F)ccc3F)ccc12	/	?	/	3.1%	?	2.51µM*
Cn1cc(Cl)c(C(=O)OCC(=O)Nc2cccc(Cl)c2)n1	/	-4.0%	/	1.9%	-2.3%	-2.4%
